The text below walks through data of PubChem BioAssay (NCATS).

Records with an inconclusive call do not appear. Calls of active or inactive are those of the source. Calls follow the shape of the dose curve; as a rule, active = well fitted cell-killing curve with a large enough effect; inconclusive = small, poorly fitted or top-dose-only effect, or effect the other way; inactive = no such curve, though single readings can be large or run the other way.

Assay [1] is described as follows: Quantitative High-Throughput drug screen in 47 multiple myeloma cell lines against the NCATS MIPE library collection: PCM6_Riken cell viability assay (AID 1919870). Also: nearly all actives have a fitted effect of over 30% in size. An outline of the steps: (§1)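 500 cells/well; MIPE 4.0 drugs pin-transferred; 48 h, 37C, 5% CO2. CellTiter-Glo, 5 min RT, luminescence. Controls: DMSO 100%, media 0%.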
A short description of assay [2]: Quantitative High-Throughput drug screen in 47 multiple myeloma cell lines against the NCATS MIPE library collection: OPM2_DSMZ cell viability assay (AID 1919872). Also: nearly all actives have a fitted effect of over 30% in size. An outline of the steps:
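qHTS of the MIPE 4.0 collection: 500 myeloma cells/well, 48 h drug exposure at 37C in 5% CO2, then CellTiter-Glo for 5 min at room temperature before luminescence reading.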

A short description of assay [3]: Quantitative High-Throughput drug screen in 47 multiple myeloma cell lines against the NCATS MIPE library collection: KMS28BM_JCRB cell viability assay (AID 1919874). Also: nearly all actives have a fitted effect of over 35% in size. An outline of the steps:
as §1

The nature of assay [4]: Quantitative High-Throughput drug screen in 47 multiple myeloma cell lines against the NCATS MIPE library collection: KMS11_JCRBsus cell viability assay (AID 1919873). Also: nearly all actives have a fitted effect of over 50% in size. An outline of the steps: as §1
The nature of assay [5]: Quantitative High-Throughput drug screen in 47 multiple myeloma cell lines against the NCATS MIPE library collection: RPMI8226_ATCC cell viability assay (AID 1919871). Also: nearly all actives have a fitted effect of over 30% in size. An outline of the steps: as §1
Potency is read from the fitted curve at half-maximal effect.

`C=C1C(=O)OC(CCCCCCCC)C1C(=O)O` (stereo not given): the Potency in assay [1] is 23.5 µM (active). Further, the Potency result in assay [2] and in assay [3] was “inactive” each time.

`CC(C)C(=O)Oc1ccc(CO)cc1[C@H](CCN(C(C)C)C(C)C)c1ccccc1`: the Potency result in assay [1], in assay [2], in assay [4] and in assay [3] was “inactive” in each case.

With `CC#CCn1c(N2CCC[C@@H](N)C2)nc2c1c(=O)n(Cc1nc(C)c3ccccc3n1)c(=O)n2C`, the Potency entry in assay [1], in assay [5], in assay [4] and in assay [3] was “inactive” in each case.

In the case of `O=C(N[C@@H](c1ccccc1)[C@@H]1CCCCN1)c1cccc(C(F)(F)F)c1Cl`, the Potency in assay [1] is 23.5 µM (active); in assay [5], 1.66 µM (active). The Potency result in assay [4] and in assay [3] was “inactive” each time.

Turning to `COC(=O)N[C@H](C(=O)N1CCC[C@@H]1c1ncc(-c2ccc(-c3ccc(-c4cnc([C@@H]5CCCN5C(=O)[C@@H](NC(=O)OC)C(C)C)[nH]4)cc3)cc2)[nH]1)C(C)C`, the figures for the Potency in assay [1], in assay [5] and in assay [3] were 26.4 µM (active), 20.9 µM (active) and 20.9 µM (active), respectively.

Consider `Clc1ccc(COC(Cn2ccnc2)c2ccc(Cl)cc2Cl)cc1` (stereo not given), for which the Potency in assay [1] is 20.9 µM (active). Further, in assay [2], the Potency result is “inactive”.

As to `CC1(C)CCC2=C(O1)c1ccccc1C(=O)C2=O`, the Potency in assay [1] was 20.9 µM (active); in assay [2], 16.6 µM (active); in assay [4], 26.4 µM (active).

Turning to `CC1(C)S[C@H]2[C@H](NC(=O)[C@@H](N)c3ccc(O)cc3)C(=O)N2[C@@H]1C(=O)O`, the Potency in assay [1] is 1.87 µM (active); in assay [4], 18.7 µM (active); in assay [3] it was 5.9 µM (active). In assay [2], the Potency entry was “inactive”.

Turning to `O=C(CCN1CCN(C(=O)OCc2cc(Cl)cc(Cl)c2)CC1)c1ccc2[nH]c(=O)oc2c1`, the Potency result in assay [1], in assay [5], in assay [4] and in assay [3] was “inactive” each time.

As to `COc1cc2ncnc(-n3nc(-c4ccccn4)nc3N)c2cc1OC`, the Potency in assay [1] was 4.69 µM (active). Also, the Potency entry in assay [2], in assay [4] and in assay [3] was “inactive” throughout.

For `NC(=O)c1cnc(-c2ccc(C3(N)CCC3)cc2)c(-c2ccccc2)c1`, the Potency in assay [1] is 1.32 µM (active); in assay [2], 20.9 µM (active).

As to `COc1ncc(-c2ccc3nccc(-c4ccnnc4)c3c2)cc1NS(=O)(=O)c1ccc(F)cc1F`, the Potency is 0.0332 µM (active) in assay [1] and 0.0026 µM (active) in assay [2].

Take `C[C@@H]1CCN(C(=O)CC#N)C[C@H]1N(C)c1ncnc2[nH]ccc12`: the Potency result in assay [1] and in assay [2] was “inactive” throughout.

As to `CCOC(=O)C1=C(N)Oc2ccc(Br)cc2C1C(C#N)C(=O)OCC` (stereo not given), the Potency was 16.6 µM (active) in assay [1], 26.4 µM (active) in assay [5], 23.5 µM (active) in assay [4] and 20.9 µM (active) in assay [3].

Turning to `CC1CCC(C(=O)N(c2cc(C#CC(C)(C)C)sc2C(=O)O)C2CCC(O)CC2)CC1` (stereo not given), in assay [1], the Potency was 20.9 µM (active). In assay [2], the Potency entry was “inactive”.

For the compound `O=c1cc(-c2ccccc2)oc2cc(O)c(O)c(O)c12`, the Potency entry in assay [1], in assay [5] and in assay [3] was “inactive” in each case.

Take `CO[C@H]1C=CO[C@@]2(C)Oc3c(C)c(O)c4c(O)c(c5c(c4c3C2=O)NC2(CCN(CC(C)C)CC2)N=5)=NC(=O)C(C)=CC=C[C@H](C)[C@H](O)[C@@H](C)[C@@H](O)[C@@H](C)[C@H](OC(C)=O)[C@H]1C`: the Potency in assay [5] is 16.6 µM (active). Besides, the Potency result in assay [2] and in assay [3] was “inactive” throughout.

For the compound `NC(=O)c1cccc2[nH]c(-c3ccc([C@H]4CCCN4)cc3F)nc12`, the Potency result in assay [5], in assay [2], in assay [4] and in assay [3] was “inactive” each time.

As to `CC[C@H]1OC(=O)[C@H](C)[C@@H](O[C@H]2C[C@@](C)(OC)[C@@H](O)[C@H](C)O2)[C@H](C)[C@@H](O[C@@H]2O[C@H](C)C[C@H](N(C)C)[C@@H]2O)[C@](C)(O)C[C@@H](C)CN(C)[C@H](C)[C@@H](O)[C@]1(C)O`, the Potency in assay [5] is 18.7 µM (active). Further, the Potency result in assay [3] was “inactive”.

On to `O=C(O)c1ccc(-c2c[nH]c3ncc(-c4ccccc4)cc23)cc1C1CCCC1`, for which the Potency entry in assay [5], in assay [2] and in assay [3] was “inactive” in each case.

As for `NS(=O)(=O)c1ccc(NC2=CC(=O)c3ccccc3C2=O)cc1`, the Potency entry in assay [5], in assay [2] and in assay [3] was “inactive” each time.

Turning to `COc1ccc2c3c1OC1C[C@@H](O)C=C[C@@]31CCN(C)C2` (stereo not given in full), the Potency result in assay [5], in assay [2] and in assay [4] was “inactive” in each case.

For `Cn1cc(C=C2C(=O)Nc3cccnc32)c2ccccc21`, the Potency result in assay [5], in assay [2] and in assay [3] was “inactive” throughout.

Consider `CO[C@H]1C[C@@H]2CC[C@@H](C)[C@@](O)(O2)C(=O)C(=O)N2CCCC[C@@H]2C(=O)O[C@H]([C@H](C)C[C@@H]2CC[C@H](OP(C)(C)=O)[C@H](OC)C2)CC(=O)[C@H](C)C=C(C)[C@@H](O)[C@@H](OC)C(=O)[C@H](C)C[C@H](C)C=CC=CC=C1C`, for which the Potency result in assay [5], in assay [2], in assay [4] and in assay [3] was “inactive” each time.
